In the library only some 0.83% were active in any assay of this set; here they are far more common.
MLL CXXC-DNA inh: inhibitors of human MLL CXXC domain-DNA interaction | Q03164 | MLL-CXXC / FITC-HOXA9 DNA fluorescence polarization | Potency, µM (titrated, usually from 115 µM), inactives show at the highest dose activity change, negative = inhibition, most hits filed as inhibitors | 290,000 tested, 0.037% active | AID 2662; active = well fitted inhibition curve with a large enough effect in the polarisation, with a control signal flat, not every such curve was filed as active; inconclusive = small, poorly fitted or top-dose-only effect, or effect the other way, or a change in a side signal; inactive = no such curve, though single readings can be large or run the other way; the % refers to the polarisation; also: potency is read from the fitted curve at half-maximal effect
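Fluorescence polarization: 7 uM MLL-CXXC (stock) preincubated 5 min with compounds, then 50 nM fluorescein-HOX-A9 DNA (stock) added; 30 min ambient. Buffer 50 mM Tris-HCl pH 7.5, 50 mM NaCl, 1 mM DTT, 0.05% BSA.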
Menin-MLL FL inh: menin-MLL binding inhibition, fluorescein peptide; 290,000 tested, under 10 active; FP activity change, % at 61.4 µM; Fluorescence polarization, fluorescein-MLL peptide displacement from menin; active = well fitted curve in the direction sought with a large enough effect in the polarisation, not every such curve was filed as active; inconclusive = small, poorly fitted or top-dose-only effect, or effect the other way, or a change in a side signal; inactive = no such curve, though single readings can be large or run the other way; the % refers to the polarisation; also: % of control where 0% means no effect
CtBP-E1A blk: CtBP/E1A binding inhibition. activity change, % (test concentration not listed). AlphaScreen GST-E1A/His-CtBP binding, 1536-well; stronger effect = lower value. 340,000 tested, 0.49% active. AID 651724; also: % is scaled to controls: 0 for no effect and ±100 for the full control effect
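GST-E1A and His-tagged CtBP (125 nM each as 5X stock) were preincubated with pin-transferred compound for 2 h at 37 °C in the dark, then glutathione donor and nickel acceptor beads were added for 1 h before AlphaScreen reading.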
GLS inhibitor: glutaminase GLS (human) inhibition; 410,000 tested, 0.21% active; GLS enzymatic activity, qHTS titration; O94925; Potency, µM (doses to about 45.5 µM), for inactives: top-dose activity change, negative = inhibition, actives largely listed as inhibitors; AID 624170; active = well fitted inhibition curve with a large enough effect; inconclusive = small, poorly fitted or top-dose-only effect, or another doubt; inactive = no such curve, though single readings can be large or run the other way; also: potency is read from the fitted curve at half-maximal effect; % is scaled to controls: 0 for no effect and ±100 for the full control effect
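Enzyme dispensed in phosphate buffer (45 mM, pH 8.2, 0.02% Tween-20), compounds pinned in, then 1 mM L-glutamine solution and the glutamate oxidase–HRP–Amplex Red mix added; fluorescence read immediately and again after 30 min at room temperature.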
Menin-MLL TR inh: inhibitors of human menin-MLL interaction, mutant MLL peptide; Menin + Texas Red MLL mutant peptide, fluorescence polarization; AID 1768; Potency, µM (doses to about 61.6 µM), inactives show top-dose FP activity change, negative = inhibition, most hits filed as inhibitors; 270,000 tested, 0.23% active; O00255; active = well fitted inhibition curve with a large enough effect in the polarisation, with a control signal flat, not every such curve was filed as active; inconclusive = small, poorly fitted or top-dose-only effect, or effect the other way, or a change in a side signal; inactive = no such curve, though single readings can be large or run the other way; the % refers to the polarisation; also: potency is read from the fitted curve at half-maximal effect; % of control where 0% means no effect
Six1-Eya2 inh: blocks human Six1 binding to Eya2; AID 651725; AlphaScreen GST-Six1/His-Eya2 binding, biochemical; stronger effect = lower value; activity change, % (concentration not given with the values); 360,000 tested, 0.56% active; also: % is scaled to controls: 0 for no effect and ±100 for the full control effect
Target sequence (O00167 whole entry, looked up): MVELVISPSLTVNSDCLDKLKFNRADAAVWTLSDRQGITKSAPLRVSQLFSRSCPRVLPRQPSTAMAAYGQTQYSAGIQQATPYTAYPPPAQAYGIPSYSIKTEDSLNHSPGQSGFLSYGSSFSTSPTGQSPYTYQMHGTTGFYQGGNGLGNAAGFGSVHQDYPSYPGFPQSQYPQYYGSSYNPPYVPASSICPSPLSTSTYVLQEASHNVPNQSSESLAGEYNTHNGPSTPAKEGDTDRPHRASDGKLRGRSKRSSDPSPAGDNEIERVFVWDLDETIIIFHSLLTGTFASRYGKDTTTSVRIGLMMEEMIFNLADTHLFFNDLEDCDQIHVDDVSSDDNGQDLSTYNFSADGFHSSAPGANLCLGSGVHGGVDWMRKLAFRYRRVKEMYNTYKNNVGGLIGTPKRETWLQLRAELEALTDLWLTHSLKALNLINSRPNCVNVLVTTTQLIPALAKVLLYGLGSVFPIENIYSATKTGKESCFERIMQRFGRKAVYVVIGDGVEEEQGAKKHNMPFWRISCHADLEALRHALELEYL
Target sequence (Q15475 whole entry, looked up): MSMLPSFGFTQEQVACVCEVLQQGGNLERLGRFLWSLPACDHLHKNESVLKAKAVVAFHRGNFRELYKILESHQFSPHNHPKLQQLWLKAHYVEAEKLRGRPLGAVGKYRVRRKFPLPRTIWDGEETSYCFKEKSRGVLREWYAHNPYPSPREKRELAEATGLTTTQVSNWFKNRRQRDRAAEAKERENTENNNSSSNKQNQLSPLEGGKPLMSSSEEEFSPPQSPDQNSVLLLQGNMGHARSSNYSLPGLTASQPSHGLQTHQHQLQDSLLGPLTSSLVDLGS
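Compounds are tested against tagged Six1 and Eya2 proteins bridged by glutathione donor and nickel acceptor beads; after a one-hour incubation at 37 °C without light, AlphaScreen emission is recorded.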
Active calls of the source: *; ? = inconclusive; nt = no result given; [ ] = dose if it differs, or a comment. Rule as the data show it, unless noted: active = activity change below about -65%; inconclusive = mostly about -30% to -63%; inactive = weaker than that.

SMILES | MLL CXXC-DNA inh | Menin-MLL FL inh | CtBP-E1A blk | GLS inhibitor | Menin-MLL TR inh | Six1-Eya2 inh
O=C(CN1c2ccccc2Sc2ccccc21)NNC(=S)Nc1ccc(Cl)cc1 | -4.9% | 1.4 | -21.8 | 15.8µM* | nt | ?
Cc1sc2nc3n(c(=O)c2c1C)Cc1ccccc1-3 | 5.6% | 3.9 | nt | nt | 7.3% | nt
CCC1OC(=O)C[C@@H](O)[C@H](C)[C@@H](OC2OC(C)CC(N(C)C)C2O)[C@@H](CC=O)C[C@@H](C)C(=O)/C=C/[C@]2(C)OC2C1C (some centres undefined) | -1.1% | 1.1 | nt | 6.6% | 0.7% | nt
O=c1cc(-c2ccc(O)cc2)oc2c(-c3c(O)cc(O)c4c(=O)cc(-c5ccc(O)cc5)oc34)c(O)cc(O)c12 | nt | nt | -4.2 | -18.7% | nt | -9.5
CC1(C)CC[C@]2(C(=O)n3ccnc3)CC[C@]3(C)[C@H](C(=O)C=C4[C@@]5(C)C=C(C#N)C(=O)C(C)(C)[C@@H]5CC[C@]43C)[C@@H]2C1 | nt | nt | -21.3 | 10µM* | nt | -21.7
Cn1cccc1C(=O)N1CCC2(CCN(C(=O)Nc3ccccc3)CC2)CC1 | nt | -0.5 | nt | nt | -1.6% | nt
Cc1nn(-c2ccccc2)c(C)c1/C=C/C(=O)OCC(=O)NC1CCS(=O)(=O)C1 (centres undefined) | 14.0% | 0.5 | -75.0* | 0.3% | -2.6% | -2.6
COc1cccc(-n2c(SCC(=O)Nc3cc(C)ccc3C)nc3c(oc4ccccc43)c2=O)c1 | nt | nt | nt | -9.0% | nt | nt
O=C(O)c1cc(=O)c2c3nc4ccccc4oc-3cc(=O)c2[nH]1 | -11.8% | 9.4 | nt | 28.2µM* | 39.8µM* | nt
CCOc1ccc(NC(=O)c2c(NC(=O)CNCCN3CCOCC3)sc3c2CCC3)cc1 | 0.2% | 2.6 | -82.3* | 0.9% | ? | ?
COc1ccc(OC)c(NC(=O)CSc2nc3n[nH]c(C)c3c(=N)n2-c2cccc(Cl)c2C)c1 | 1.3% | 1.6 | -17.0 | 7.4% | 36.8% | -8.8
CC1=NN(c2nc3ccccc3[nH]2)C(=O)/C1=C/N(C)C | -4.3% | -2.4 | ? | -4.7% | 0.2% | ?
O=C(Nc1nccs1)c1ccccn1 | -16.2% | -8.1 | ? | 4.9% | 4.4% | -86.8*
Cc1ccccc1CNCCSc1nnnn1-c1ccccc1 | nt | nt | nt | 0.7% | nt | nt
COc1ccc(-c2cc(C(=O)NC3=NCCS3)c3ccccc3n2)cc1OC | -0.1% | -2.6 | -3.9 | -6.3% | ? | 1.9
CC1O[C@@H](O[C@@H]2C(O)C[C@H](O[C@@H]3C(O)C[C@@H](OC4CC[C@@]5(C)C6CC(O)[C@@]7(C)C(C8=CC(=O)OC8)CC[C@@]7(O)C6CC[C@@H]5C4)OC3C)OC2C)CC(O)[C@H]1O (some centres undefined) | nt | 0.9 | nt | nt | 7.7% | nt
CN(C)c1ccc(C=C2C=CC=C2)cc1 | nt | nt | -26.7 | -10.5% | nt | -65.8*
CN(C)c1ccc(CNCCC(Cc2ccccc2)c2ccco2)cc1 (centres undefined) | ? | -3.8 | ? | -6.6% | ? | -65.5*
Nn1cnnc1N/N=C/c1cc(Br)cc(Br)c1O | 17.5% | ? | -90.9* | 24.7% | ? | -91.8*
Cn1c(SCC(=O)NCc2ccco2)nnc1-c1ccccc1 | 2.7% | 1.5 | 5.4 | 4.7% | -2.6% | 7.1
Cc1ccc(C)c(NC(=O)CSc2n[nH]c(-c3ccccn3)n2)c1 | 32.2% | -1.1 | -92.1* | -3.0% | -9.4% | -77.4*
CC(=O)Nc1ccc2c(=O)n(-c3ccccc3)sc2c1 | nt | nt | 2.3 | 6.31µM* | nt | -4.0
CCN(CC)c1ccc(C=Nc2ccc(N(C)C)cc2)c(O)c1 | ? | ? | ? | 21.3% | 20µM* | ?
O=C1Oc2ccccc2C(=O)C1C(CC(O)c1ccc(-c2ccc(Br)cc2)cc1)c1ccccc1 (centres undefined) | -14.6% | 0.2 | nt | 16.7% | ? | nt
c1ccc2c(c1)SCc1c-2[nH]c2ccccc12 | nt | -11.0 | nt | nt | ? | nt
SMILES | MLL CXXC-DNA inh | Menin-MLL FL inh | CtBP-E1A blk | GLS inhibitor | Menin-MLL TR inh | Six1-Eya2 inh
CC(C)C(N)c1csc(Nc2ccccn2)n1 (centres undefined) | nt | nt | -90.7* | 13.3% | nt | -83.2*
COc1ccc(OC)c(-c2nnc3n2N=C(c2ccccc2OC)CS3)c1 | nt | -0.1 | nt | nt | ? | nt
Cc1cc(C)c(NC(=O)CSc2nc3ccccc3c3nc(CCn4cncc4C)nn23)c(C)c1 | nt | nt | nt | -0.5% | nt | nt
CCS(=O)(=O)c1ccc(OC)c(N=Nc2ccc(O)c3ncccc23)c1 | -11.0% | 2.6 | -96.3* | -11.1% | ? | -91.6*
O=C1C[C@@H](O)[C@@H](O)[C@H]2[C@@H]3C(=O)N(C[C@@H]4CCCO4)C(=O)[C@@H]3CC[C@H]12 | nt | 3.3[11.7 µM] | nt | nt | 2.8%[11.7 µM] | nt
O=C(CSc1cccc2cccnc12)N/N=C/c1ccc(O)cc1 | -1.7% | 1.5 | -8.8 | 22.6% | nt | ?
O=C(COCCOCCOCC(=O)Nc1c(I)cc(I)c(C(=O)O)c1I)Nc1c(I)cc(I)c(C(=O)O)c1I | nt | nt | nt | -16.4% | nt | nt
NC(=O)c1ccc(N=Nc2c(O)c3ccccc3[nH]c2=O)cc1 | ? | ? | nt | nt | -11.8% | nt
CC1(C)SC2C(NC(=O)C(c3ccccc3)S(=O)(=O)O)C(=O)N2C1C(=O)O (centres undefined) | nt | nt | nt | -8.3% | nt | nt
CCOc1ccc(NC(=O)c2c(NC(=O)c3ccccc3F)sc3c2CCC3)cc1 | nt | nt | nt | 0.4% | nt | nt
C=C(C)C(=O)Nc1ccc(OC(F)(F)C(F)F)c(NC(=O)C(=C)C)c1 | 2.2% | 1.3 | 1.0 | 12.6µM* | -8.7% | -11.1
CCN(CC)c1ccc(N=Cc2ccc(N(CC)CC)cc2O)cc1 | ? | ? | -14.5 | -7.3% | ? | ?
O=C(CN1c2ccccc2Sc2ccccc21)NNC(=S)Nc1ccc(Cl)cc1Cl | -5.8% | 3.6 | -1.9 | 11.1% | ? | -12.7
O=c1c(-c2c(O)cc(O)c3c(=O)cc(-c4ccc(O)cc4)oc23)c(-c2ccc(O)cc2)oc2cc(O)cc(O)c12 | -7.7% | -1.0 | -16.0 | -20.6% | nt | -68.4*
CCC1CCCCN1S(=O)(=O)c1ccc(C(=O)Nc2sc3c(c2C(=O)NC)CCC3)cc1 (centres undefined) | nt | nt | nt | -9.3% | nt | nt
O=c1c2ccccc2nc(N/N=C/c2c(O)ccc3ccccc23)n1O | ? | nt | -93.7* | 35.7% | nt | -89.5*
Oc1c(C(c2cccs2)N2CCN(c3ccccc3)CC2)ccc2cccnc12 (centres undefined) | 2.3% | -1.2 | nt | nt | 7.9% | nt
COc1ccc(OC)c2sc(NC(=O)c3ccc(S(=O)(=O)N4CCOCC4)cc3)nc12 | 9.7% | -0.4 | 0.8 | -3.6% | 17.8µM* | 3.3
Cc1noc(NS(=O)(=O)c2ccc(N/C=C\C(=O)c3ccc4c(c3)OCO4)cc2)c1C | -29.2% | 2.1 | -75.4* | 38.2% | ? | -67.9*
CCc1ccc2ncc(S(=O)(=O)c3ccc(Cl)cc3)c(N3CCN(CC)CC3)c2c1 | nt | nt | nt | -9.0% | nt | nt
Cc1ccc(O)c(/C=N/NC(=O)CN2CCCC2)c1 | 3.1% | 3.6 | nt | 20.9% | 20.4% | -65.2*
COc1ccccc1Cn1c(=O)c2ccccc2n2c(SCC(=O)N3CCCCC3)nnc12 | 2.6% | 2.1 | 1.7 | 15.8µM* | 3.9% | 6.1
CCOc1ccc(/C=N/Nc2cc(N3CCOCC3)ncn2)c(O)c1 | nt | nt | ? | -0.7% | nt | -71.1*

Compound activity (PubChem)
